# PubChem BioAssay AID1159506 (National Center for Advancing Translational Sciences (NCATS), 2015)
# In all, about 59,000 sequences were measured (the read-out: median about -0.00055, lowest 2% from about -2 on). Many of the other results were omitted from the sample, so the lowest values are more common in it than they were.
# Test: Identification of proteins required for the processing of the EWS-FLI1 nascent transcript;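 further: robust z of luciferase light less the median z of siRNAs with the same seed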
# Details: TC32 Ewing sarcoma NR0B1-luc vs CMV-luc (EWS-FLI1 target promoter against control promoter), 48 h; screened at 20 nM (by protocol)
# Procedure, shortened: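 Three siRNAs per gene, each in a separate well at 20 nM, were transfected into TC32 cells bearing either reporter construct. Luminescence was measured two days on, and per-gene comparison relied on seed-corrected Z values.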
row,Sequence,seed-corrected z-score
1,UUUAUGACCUCAUUAAGUC against LHCGR,0.284
2,AACGUGUAGAUCUUCAUGA against UBXN6,-1.15
3,UGUAGUACACUCUUGUUCU against GOLGA8G,-0.318
4,AUGUGGACAGCGUAGCUCC against FUT4,-0.421
5,UAGUUGUCAGUGAAGACUG against VIP,-2.09
6,UUAUGUACCUUGUUACAUU against CD72,-0.111
7,UAGGUUUUCUUCGUUGUCC against MIR503HG,0.872
8,UUCUCUCAAGCUUCAAUGG against ZNF286A,0.716
9,UGAGAUUUCUAUGUAACAC against SS18L2,0.356
10,UGAGUUGAAGGUCUGCCCG against MPND,-0.48
11,UCUGCUUUGCAAAUAGCCG against SRD5A1,-3.07
12,UAUGUACAUGCAGCAGGCC against PVRL4,-0.603
13,AUAUUAGCAUUCUUAAUGG against ABCB10,-0.347
14,UAAGCAUAUAUUCCCGUAC against CDC7,0.52
15,UAGUUGUCGGUAUCUGUCC against CSPP1,-2.38
16,UACUUAUCUCUGUCUGUUU against UBE2D3,-1.14
17,AUAGAGCCCAUUAUGCUUU against PSG11,-1.42
18,UUCGUGAAAGGAUCUGCUG against FRMD4B,-0.649
19,UAGUUGUCCAACAUUGGUU against ZNF99,-3.24

row,Sequence,seed-corrected z-score
1,UGAAGUUACAUUCAGUUCU against ZFAND3,0.106
2,AGAUCUAAUAACAAUAAGC against EIF2S3,-2.28
3,UGAGCCUUGAGUGCACUGG against LOC729047,0.713
4,UAACUUACUGAGAAUCGGC against LCP2,-1.05
5,UACAGUCAAAGCUCCGUUC against GFI1,1.42
6,UAUCCUGUAAGUUGUGGGC against TEX28,1.15
7,AAAACGACUCUUCAUACUG against CLRN2,-1.29
8,UCCUGUUCCUUGAUAUUGU against GZMH,-0.564
9,AGUGGAAACAGGAUGGAUG against GAL3ST4,-0.271
10,AAAGAUAUCAGUGACGAAG against HIST1H2BA,-0.152
11,UCUCUUGCUUGGAGGAAGC against ZNF174,0.443
12,ACAGAUAUAACACUCAUCG against ANO10,-0.322
13,UAUUCGCACAGGCUGAUUC against BBS12,0.0215
14,UAUUGAAUGAUGUGGAGUC against PTCD2,0.667
15,UGACUUCACCCAGAAGCAC against SLC25A41,-0.697
16,AUAGAUACUGGGAGGUUUG against UBE2J2,0.783
17,UGCGGAUCAAGUCUGAGAC against MSH5,-0.442
18,AAAUAGACAAAUAGGAUCC against PSMD12,-2.98
